Reference: PubChem BioAssay (NCATS)
Values joined by “and” are separate entries in the source; they are usually repeats but may differ in a detail not shown here. Equal values may be shown once. Records with an inconclusive call do not appear. Active and inactive are the calls of the source. Unless noted, the call rests on the fitted dose curve; in most records, active means well fitted curve in the direction sought with a large enough effect; inconclusive means small, poorly fitted or top-dose-only effect, or another doubt; inactive means no such curve, though single readings can be large; an effect the other way counts as inactive or inconclusive.

Tests used:
[1] = target: Arylsulfatase A (Homo sapiens) (UniProt P15289); assay: qHTS screen for enhancers of Arylsulfatase A (ASA1): LOPAC Validation Assay (AID 720538)
Outline: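 First, ASA-I179S fibroblasts from an MLD patient adhered for 6 hrs. Next, compounds were added for 48h. Then pNCS substrate (0.5mM final) with lysis buffer reacted 14h at room temperature before NaOH stop and fluorescence measurement.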

[2] = qHTS for compounds that reverse cellular toxicity of Amyloid beta (A-beta) peptide in yeast: LOPAC Validation Assay (AID 720559); conditions: Potency: rescue of growth toxicity;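 further: plate controls were DMSO for no effect and equimolar ferric chloride plus clioquinol rescue for full effect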
Outline: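 Activity is expressed relative to DMSO and an equimolar ferric chloride/clioquinol mix. Compounds were pinned into medium with A-beta-expressing yeast, grown 48 hr at 30 C, then read by absorbance at 600 nm.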

[3] = qHTS for Activators of Parkin Expression: LOPAC Validation Assay (FLuc Reporter) (AID 720573;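 further: 0% = DMSO and 100% = positive control compounds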)
Outline: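 A neuronal cell line harbouring FLuc and NLuc reporters behind the Parkin promoter was exposed to compounds for 24 h. Firefly luciferase signal, measured after 10 min with detection reagent, was scaled to DMSO and positive-control wells.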

[4] = target: T1, Hexokinase-4 (Homo sapiens) + Glucokinase regulatory protein (Homo sapiens) (UniProt P35557+Q14397); assay: qHTS assay for inhibitors of recombinant human GCK-GKRP interaction: Diaphorase-coupled assay (AID 743205)
Outline: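 Inhibitors of the GCK–GKRP complex relieve GKRP suppression of GCK, detected through a G6PDH–diaphorase cascade reducing resazurin. Human GST-GCK and FLAG-GKRP are used at 10 nM with 5 mM glucose and 0.4 mM ATP.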

[5] = target: T1, Hexokinase-4 (Homo sapiens) + Glucokinase regulatory protein (Homo sapiens); assay: qHTS assay for inhibitors of recombinant human GCK-GKRP interaction: ADP-Glo assay (AID 743206);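 further: plate controls were DMSO plus enzyme for no effect and no enzyme for full effect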
Outline: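 GST-GCK and FLAG-GKRP (15 nM each in the dispensed mix, with 2 uM S6P) react with 0.4 mM ATP and 5 mM glucose (final) in Hepes pH 7.6 for 60 min at room temperature. ADP is measured by ADP-Glo luminescence.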

[6] = qHTS Assay for Identifying Gametocytocidal Compounds (AID 743244);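 further: on the % scale 0 is the no-effect control and ±100 the full control effect; actives lower the fluorescent signal which means gametocytes are killed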; conditions: P. falciparum 3D7 stage III-V gametocytes, alamarBlue, 72 h; max response: stronger effect = lower value
Outline: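 Fluorescence at Ex 525/Em 598 nm, recorded 24 h after alamarBlue addition, reports residual metabolic activity of 3D7 gametocytes (stages III–V) following 72 h compound exposure at 37 °C, 5% CO2.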

[7] = qHTS for Activators of Parkin Expression: LOPAC Validation Assay (NLuc Reporter) (AID 720572;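 further: 0% = DMSO and 100% = positive control compound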)
Outline: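 Neuronal line stably carrying a FLuc/NLuc coincidence reporter under the Parkin promoter, seeded 24 h, then dosed in 7-point series for 24 h at 37 C. NLuc luminescence read after FLuc; normalized to DMSO and positive control (100%).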

[8] = target: T1, Hexokinase-4 (Homo sapiens) + Glucokinase regulatory protein (Homo sapiens); assay: qHTS assay for inhibitors of recombinant human GCK-GKRP interaction: HTRF assay (AID 743207);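 further: 0% = DMSO with GCK present and -100% = DMSO wells lacking GCK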
Outline: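 Steps: dispense GCK–GKRP complex (5 nM each, GST- and FLAG-tagged) with 2 uM S6P; pin in compounds; add XL665/Eu-cryptate-labelled antibodies; incubate 60 min at room temperature; read time-resolved FRET at 665 and 615 nm.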

[9] = qHTS assay for small molecule agonists of the antioxidant response element (ARE) signaling pathway measured by Nrf2-dependant transcriptional activity (AID 720636; active means well fitted curve in the direction sought with a large enough effect in the repeat runs; an effect the other way counts as inactive or inconclusive;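 further: HepG2 cells with an ARE-driven luciferase reporter; % of control where 0% means no effect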)
Outline: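 In HepG2 cells engineered with an Nrf2-responsive luciferase gene, ARE induction was quantified as luminescence after 16 hr compound treatment at 37 C.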

[10] = qHTS assay for small molecule antagonists of the retinoid-related orphan receptor gamma (ROR-gamma) signaling pathway - cell viability counter screen (AID 720652; active means well fitted curve in the direction sought with a large enough effect in the repeat runs; an effect the other way counts as inactive or inconclusive;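 further: CHO reporter cells with doxycycline-induced ROR-gamma expression; series mostly up to about 92 µM; compound exposure lasted 16 hr before ATP read; on the % scale 0 is the no-effect control and ±100 the full control effect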)
Outline: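 Cytotoxicity is quantified via intracellular ATP (CellTiter-Glo luminescence) in doxycycline-induced CHO ROR response element-luciferase reporter cells treated with compound for 16 hr at 37 C, 5% CO2.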

[11] = qHTS assay for small molecule agonists of the antioxidant response element (ARE) signaling pathway measured by Nrf2-dependant transcriptional activity - cell viability counter screen (AID 720653; active means well fitted curve in the direction sought with a large enough effect in the repeat runs; an effect the other way counts as inactive or inconclusive; further: on the % scale 0 is the no-effect control and ±100 the full control effect); conditions: ARE-bla HepG2 viability, CellTiter-Glo ATP luminescence, 16 h; max response: stronger effect = lower value
Outline: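 ARE-bla HepG2 cells (2,000/well) rested 5 hrs at 37C/5% CO2, then exposed to compounds in DMSO for 16 hrs. Viability was read in the same wells as intracellular ATP by luminescence, 30 min at room temperature after reagent addition.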

[12] = qHTS assay for cell viability of HEK293 cells (AID 743288); conditions: ATP luminescence (CellTiter-Glo), 18 h; max response: stronger effect = lower value; further: on the % scale 0 is the no-effect control and ±100 the full control effect; nearly all actives have a fitted effect of over 50% in size
Outline: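 The Tox21 protocol used parental HEK293 cells treated for 18 h at 37 C with compounds delivered by pintool; ATP-coupled luminescence after 30 min at room temperature gave viability.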

[13] = qHTS assay for cell viability of the p53RE-bla HCT-116 cell line (AID 743292); further: on the % scale 0 is the no-effect control and ±100 the full control effect; nearly all actives have a fitted effect of over 55% in size
Outline: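 Intracellular ATP of p53RE-bla HCT-116 cells measured by luciferase luminescence following 16 h compound incubation at 37 C; DMSO-only wells served as vehicle controls.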

T1 sequence (P35557 whole entry, looked up): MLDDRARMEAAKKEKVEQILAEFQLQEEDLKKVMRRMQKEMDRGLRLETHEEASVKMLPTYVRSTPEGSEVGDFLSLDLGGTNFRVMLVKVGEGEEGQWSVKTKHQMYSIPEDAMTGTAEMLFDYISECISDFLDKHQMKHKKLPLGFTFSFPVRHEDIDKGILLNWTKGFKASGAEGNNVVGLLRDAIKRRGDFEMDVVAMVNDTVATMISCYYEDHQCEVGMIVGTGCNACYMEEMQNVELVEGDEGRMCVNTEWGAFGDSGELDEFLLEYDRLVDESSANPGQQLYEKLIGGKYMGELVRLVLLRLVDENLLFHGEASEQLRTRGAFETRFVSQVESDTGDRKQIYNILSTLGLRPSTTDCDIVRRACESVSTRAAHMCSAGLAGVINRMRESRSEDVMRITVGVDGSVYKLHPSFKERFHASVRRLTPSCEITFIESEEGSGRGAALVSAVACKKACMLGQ
T1 sequence (Q14397 whole entry, looked up): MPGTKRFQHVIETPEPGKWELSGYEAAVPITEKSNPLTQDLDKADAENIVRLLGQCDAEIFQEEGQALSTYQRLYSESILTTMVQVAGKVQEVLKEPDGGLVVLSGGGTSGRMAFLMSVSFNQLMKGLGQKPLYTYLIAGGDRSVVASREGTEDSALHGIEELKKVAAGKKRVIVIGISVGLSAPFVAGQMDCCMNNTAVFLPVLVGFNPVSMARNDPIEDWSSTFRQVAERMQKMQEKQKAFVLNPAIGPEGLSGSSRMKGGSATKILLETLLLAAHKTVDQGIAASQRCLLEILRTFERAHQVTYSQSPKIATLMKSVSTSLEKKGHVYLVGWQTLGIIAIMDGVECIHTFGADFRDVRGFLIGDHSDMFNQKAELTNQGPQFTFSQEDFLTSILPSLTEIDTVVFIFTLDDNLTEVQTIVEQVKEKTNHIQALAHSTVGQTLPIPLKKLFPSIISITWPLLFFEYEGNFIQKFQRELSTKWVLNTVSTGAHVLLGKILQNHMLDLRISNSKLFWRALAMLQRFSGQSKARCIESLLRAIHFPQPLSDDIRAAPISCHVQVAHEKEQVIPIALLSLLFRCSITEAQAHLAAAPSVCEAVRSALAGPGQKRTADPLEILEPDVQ
Arylsulfatase A (Homo sapiens), sequence (P15289 whole entry, looked up): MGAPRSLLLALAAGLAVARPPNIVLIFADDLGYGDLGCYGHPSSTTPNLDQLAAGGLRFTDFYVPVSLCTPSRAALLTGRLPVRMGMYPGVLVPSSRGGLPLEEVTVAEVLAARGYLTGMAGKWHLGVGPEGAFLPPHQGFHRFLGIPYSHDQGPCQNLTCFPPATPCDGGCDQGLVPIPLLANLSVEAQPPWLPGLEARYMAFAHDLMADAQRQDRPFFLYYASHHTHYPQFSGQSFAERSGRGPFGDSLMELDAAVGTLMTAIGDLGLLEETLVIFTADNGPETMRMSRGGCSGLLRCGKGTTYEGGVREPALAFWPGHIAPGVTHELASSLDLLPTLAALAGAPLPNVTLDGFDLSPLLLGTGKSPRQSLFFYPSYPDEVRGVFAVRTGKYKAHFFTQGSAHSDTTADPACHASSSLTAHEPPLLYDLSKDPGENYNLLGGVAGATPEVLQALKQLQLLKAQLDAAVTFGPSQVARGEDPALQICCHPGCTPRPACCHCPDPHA

CN1CCc2ccccc2Cc2[nH]c3ccccc3c2CC1
inactive: Potency [1] | Potency [2] | Potency [3] | outcome [4] | Potency [5] | max response [6] -0.861%

CCCCN1CCC(n2c(=O)[nH]c3ccccc32)CC1
inactive: Potency [2] | Potency [7] | Potency [3] | outcome [4] | Potency [5] | Potency [8] | max response [6] 5.22%

O=C(O)CNC(=O)C(CS)Cc1ccccc1 (stereo not given)
inactive: Potency [2] | Potency [7] | Potency [3] | outcome [4] | Potency [5] | Potency [8]

CC1OC1P(=O)(O)O (stereo not given)
inactive: Potency [2] | Potency [7] | Potency [3] | outcome [4] | Potency [5] | Potency [8] | max response [6] -9.6%

O=C(/C=C/c1ccc(O)cc1)c1ccc(O)cc1O
inactive: Potency [2] | Potency [7] | Potency [3] | outcome [4] | Potency [5] | Potency [8]

CN1CCC[C@H]1c1cccnc1
inactive: Potency [2] | Potency [7] | Potency [3] | Potency [9] | Potency [10] | max response [11] -4.29% and -4.16% | outcome [4] | Potency [5] | max response [12] -10.2% and -14.6% | Potency [13]

O=C(O)CCCC[C@@H]1CCSS1
inactive: Potency [1] | Potency [2] | Potency [3] | outcome [4] | Potency [5] | Potency [8] | max response [6] 7.49%

Oc1ccccc1O
inactive: Potency [1] | Potency [2] | max response [11] -28.6% | outcome [4] | Potency [5] | Potency [8] | Potency [13]

C=C[C@H]1CN2CC[C@@H]1C[C@@H]2[C@@H](O)c1ccnc2ccc(OC)cc12
inactive: Potency [2] | Potency [7] | Potency [3] | outcome [4] | Potency [5] | Potency [8]

CN=c1nc(-c2ccccc2)n(-c2ccccc2)s1
inactive: Potency [2] | Potency [7] | Potency [3] | outcome [4] | Potency [5] | Potency [8]

Nc1ncnc2c1ncn2[C@@H]1O[C@H](COP(=O)(O)CP(=O)(O)OP(=O)(O)O)[C@@H](O)[C@H]1O
inactive: Potency [2] | Potency [7] | Potency [3] | outcome [4] | Potency [5] | Potency [8]

NCC1OC(O[C@H]2[C@H](O)[C@@H](OC3C(O)C(N)CC(N)C3OC3OC(CO)C(O)C(O)C3N)O[C@@H]2CO)C(N)C(O)C1O (stereo not given in full)
inactive: Potency [2] | Potency [7] | Potency [3] | outcome [4] | Potency [5] | Potency [8]
